Inconclusive results are not listed. Calls of active or inactive are those of the source. Unless noted, calls come from the whole dose curve.
Tests used:
[1] = Nuclear factor erythroid 2-related factor 2/antioxidant responsive element (Nrf2/ARE) small molecule agonists: qHTS cell viability counter screen in human keratinocytes (AID 1919968; active = well fitted curve in the direction sought with a large enough effect in the repeat runs; an effect the other way counts as inactive or inconclusive; note: nearly all actives have a fitted effect of over 55% in size; note: potency is the fitted concentration of half-maximal effect)
How it was run: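 In human HaCaT keratinocytes stably expressing an ARE-driven luciferase, compound exposure lasted 23 h at 37 C under 5% CO2. Viable cells are quantified with a protease-based fluorogenic reagent (CellTiter-Fluor) read 1 h after addition.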

[2] = Nuclear factor erythroid 2-related factor 2/antioxidant responsive element (Nrf2/ARE) small molecule agonists: luciferase reporter gene qHTS assay in human keratinocytes (AID 1919969); note: nearly all actives have a fitted effect of over 35% in size; note: potency is the fitted concentration of half-maximal effect
[3] = molecular target: Gonadotropin-releasing hormone receptor (Homo sapiens) (UniProt P30968); assay: Human gonadotropin-releasing hormone receptor (GnRHR) small molecule agonists, calcium flux assay in GnRHR-HEK293 cells (AID 1920063); note: nearly all actives have a fitted effect of over 35% in size
Sequence of Gonadotropin-releasing hormone receptor (Homo sapiens) (P30968 whole entry, looked up): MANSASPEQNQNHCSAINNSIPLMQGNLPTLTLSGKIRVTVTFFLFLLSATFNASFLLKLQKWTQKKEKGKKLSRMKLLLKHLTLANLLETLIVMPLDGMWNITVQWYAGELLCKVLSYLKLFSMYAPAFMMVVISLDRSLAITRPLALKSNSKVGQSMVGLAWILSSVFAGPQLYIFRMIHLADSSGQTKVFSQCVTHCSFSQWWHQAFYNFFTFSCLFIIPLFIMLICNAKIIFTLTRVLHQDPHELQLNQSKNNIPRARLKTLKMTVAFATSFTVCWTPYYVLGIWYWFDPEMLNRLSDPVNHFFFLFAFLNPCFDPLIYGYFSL
How it was run: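 Intracellular calcium rise is the read-out: engineered human GnRHR HEK293 cells, dye-loaded, are exposed to DMSO-dissolved compounds and fluorescence at Ex/Em 480/540 is tracked for 3 min.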

[4] = molecular target: KiSS-1 receptor (Homo sapiens) (UniProt Q969F8); assay: Human kisspeptin (KISS1R) small molecule agonists, calcium flux assay in KISS1R-HEK293 cells (AID 1920064; active = well fitted curve in the direction sought with a large enough effect in the repeat runs; an effect the other way counts as inactive or inconclusive)
Sequence of KiSS-1 receptor (Homo sapiens) (Q969F8 whole entry, looked up): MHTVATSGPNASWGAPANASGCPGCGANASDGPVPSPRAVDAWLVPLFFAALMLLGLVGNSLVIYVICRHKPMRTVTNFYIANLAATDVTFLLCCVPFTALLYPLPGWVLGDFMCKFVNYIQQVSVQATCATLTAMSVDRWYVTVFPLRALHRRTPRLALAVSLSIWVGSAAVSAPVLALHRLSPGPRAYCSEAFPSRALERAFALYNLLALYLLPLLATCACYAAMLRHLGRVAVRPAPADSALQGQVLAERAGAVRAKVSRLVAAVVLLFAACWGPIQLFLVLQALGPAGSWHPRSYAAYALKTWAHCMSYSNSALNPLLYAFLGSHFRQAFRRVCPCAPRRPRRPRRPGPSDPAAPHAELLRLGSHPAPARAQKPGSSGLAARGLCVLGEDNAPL
How it was run: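 Concentration-response testing used 15 concentrations in triplicate on human KISS1R-expressing HEK293 cells. Calcium-dependent fluorescence (Ex/Em 480/540) was followed kinetically for 3 min after compound transfer.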

[5] = G protein-coupled receptor (GPCR) small molecule agonists, calcium flux assay: HEK293 wild type cell line counter screen (AID 1920065)
How it was run: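 Fluorescence intensity signals activation. After overnight (18 h) culture and a 1 h calcium dye load at 37 C, compounds are added by pin tool and the plate read at 480/540 nm for 3 min in 1 s steps.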

[6] = p53 small molecule agonists, cell-based qHTS assay with rat liver microsomes (AID 1963578); note: potency is the fitted concentration of half-maximal effect
How it was run: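 p53RE-bla cells, 4,000/well, pre-incubated 5 h, then given compounds plus rat liver microsomes (0.5 mg/mL final) and NADPH (0.5 mg/mL final). Incubation 16 h at 37 C; beta-lactamase reporter read by LiveBLAzer fluorescence after 2 h at room temperature.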

[7] = p53 small molecule agonists, cell-based qHTS assay with human liver microsomes: qHTS cell viability counter screen (AID 1963579); note: nearly all actives have a fitted effect of over 45% in size; note: potency is the fitted concentration of half-maximal effect
How it was run: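 p53RE-bla cells, 4,000/well, dosed 5 hours after plating, with human liver microsomes (0.5 mg/mL final) plus NADPH (0.5 mg/mL final), 16 hours at 37 C. Viability read as CellTiter-Glo luminescence after 30 min at room temperature.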

[8] = p53 small molecule agonists, cell-based qHTS assay with rat liver microsomes: qHTS cell viability counter screen (AID 1963580); note: nearly all actives have a fitted effect of over 45% in size; note: potency is the fitted concentration of half-maximal effect
How it was run: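 Counter screen for cytotoxicity under metabolic activation: rat liver microsomes and NADPH, 0.5 mg/mL final each, added with compounds to p53RE-bla HCT-116 cells; 16 h at 37 C, then ATP luminescence read.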

[9] = p53 small molecule agonists, cell-based qHTS assay: qHTS cell viability counter screen (AID 1963581); note: nearly all actives have a fitted effect of over 45% in size; note: potency is the fitted concentration of half-maximal effect
How it was run: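 Luminescence from CellTiter-Glo, reflecting ATP content, serves as the cytotoxicity measure; it is taken after the 2 h reporter substrate step in HCT-116 p53RE-bla cells dosed for 16 h at 37 C.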

[10] = molecular target: 5-hydroxytryptamine receptor 2A (Homo sapiens) (UniProt P28223); assay: 5-hydroxytryptamine receptor 2A (HTR2A) small molecule antagonists, cell-based qHTS assay (AID 1963586); note: nearly all actives have a fitted effect of over 45% in size; note: potency is the fitted concentration of half-maximal effect
Sequence of 5-hydroxytryptamine receptor 2A (Homo sapiens) (P28223 whole entry, looked up): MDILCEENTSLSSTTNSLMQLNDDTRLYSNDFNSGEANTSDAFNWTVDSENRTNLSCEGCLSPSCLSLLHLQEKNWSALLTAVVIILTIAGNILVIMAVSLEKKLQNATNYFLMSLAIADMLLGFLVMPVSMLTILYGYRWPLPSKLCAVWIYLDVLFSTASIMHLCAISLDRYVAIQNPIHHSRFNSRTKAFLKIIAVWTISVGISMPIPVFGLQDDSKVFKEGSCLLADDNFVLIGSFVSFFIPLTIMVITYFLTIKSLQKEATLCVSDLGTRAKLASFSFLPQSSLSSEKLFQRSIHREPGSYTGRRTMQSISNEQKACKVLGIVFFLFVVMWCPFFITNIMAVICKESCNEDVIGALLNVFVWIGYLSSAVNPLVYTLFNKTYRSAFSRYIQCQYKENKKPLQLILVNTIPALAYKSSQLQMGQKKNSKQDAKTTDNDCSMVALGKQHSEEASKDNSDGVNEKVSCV
How it was run: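 CHO cells stably expressing human HTR2A were plated for 18 h at 37 C, then loaded with calcium dye for 1 h. Compounds were preincubated 5 min at room temperature before DOI (4 nM solution) was added. Kinetic fluorescence was read for 3 min.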

[11] = molecular target: 5-hydroxytryptamine receptor 2A (Homo sapiens) (UniProt P28223); assay: 5-hydroxytryptamine receptor 2A (HTR2A) small molecule agonists, cell-based qHTS assay (AID 1963587); note: nearly all actives have a fitted effect of over 30% in size
How it was run: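 HTR2A-CHO cells, plated 18 h at 37 C/5% CO2, dye-loaded 1 h at 37 C; compounds in DMSO added by pin tool (agonist mode). Intracellular calcium flux read as kinetic fluorescence on FDSS over 2 min at 1 s intervals.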

[12] = molecular target: Muscarinic acetylcholine receptor M1 (Homo sapiens) (UniProt P11229); assay: Cholinergic receptor muscarinic 1 (CHRM1) small molecule antagonists, cell-based qHTS assay (AID 1963588); note: nearly all actives have a fitted effect of over 40% in size
Sequence of Muscarinic acetylcholine receptor M1 (Homo sapiens) (P11229 whole entry, looked up): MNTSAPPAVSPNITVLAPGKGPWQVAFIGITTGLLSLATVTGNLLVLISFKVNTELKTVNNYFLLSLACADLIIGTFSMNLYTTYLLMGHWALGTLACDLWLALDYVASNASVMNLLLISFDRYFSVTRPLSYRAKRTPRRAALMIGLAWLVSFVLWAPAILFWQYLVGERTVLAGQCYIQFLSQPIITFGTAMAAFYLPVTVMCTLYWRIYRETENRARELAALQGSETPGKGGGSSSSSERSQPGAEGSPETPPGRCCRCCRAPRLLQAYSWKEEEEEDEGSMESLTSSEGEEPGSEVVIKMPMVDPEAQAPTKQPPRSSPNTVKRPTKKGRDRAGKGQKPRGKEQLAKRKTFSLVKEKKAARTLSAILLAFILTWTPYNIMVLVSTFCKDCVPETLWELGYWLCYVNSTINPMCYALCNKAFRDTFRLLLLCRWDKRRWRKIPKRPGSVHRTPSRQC
How it was run: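 Compounds were tested at 15 concentrations in three independent runs. Dye-loaded CHRM1-CHO cells were exposed 5 min at room temperature before stimulation by acetylcholine added at 50nM. Intracellular calcium was read kinetically on FDSS for 3 min.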

[13] = molecular target: Muscarinic acetylcholine receptor M1 (Homo sapiens) (UniProt P11229); assay: Cholinergic receptor muscarinic 1 (CHRM1) small molecule agonists, cell-based qHTS assay (AID 1963589); note: nearly all actives have a fitted effect of over 35% in size
How it was run: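 Fluorescent calcium dye reports M1 activation in stably transfected CHO cells. Compounds, 15 concentrations, added after 1 h dye loading at 37 C; kinetic reading at 1 sec intervals.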

[14] = cAMP Responsive Elements (CRE) small molecule agonists, cell-based qHTS assay (AID 1963590)
How it was run: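 Compound exposure lasted 3 h at 37 C/5% CO2 in CRE-bla HEK 293T cells grown in assay medium with 10% dialyzed FBS and 25 mM HEPES. Reporter signal came from LiveBLAzer B/G FRET substrate, 2 h, room temperature.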

[15] = cAMP Responsive Elements (CRE) small molecule antagonists, cell-based qHTS assay (AID 1963591; active = well fitted inhibition curve with a large enough effect in the signal ratio in the repeat runs, not every such curve was filed as active; the % refers to the signal ratio)
How it was run: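 Stimulation used NKH477 at a final 0.25 uM for 3 h in compound-treated CRE-bla HEK293T cells, seeded 18 h beforehand. Reporter activity was measured with LiveBLAzer B/G FRET substrate after 2 h at room temperature.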

[16] = molecular target: Beta-2 adrenergic receptor (Homo sapiens) (UniProt P07550); assay: Adrenergic beta2 receptor (ADRB2) small molecule antagonists, cell-based qHTS assay (AID 1963592); note: series mostly up to about 92 µM; nearly all actives have a fitted effect of over 50% in size
Sequence of Beta-2 adrenergic receptor (Homo sapiens) (P07550 whole entry, looked up): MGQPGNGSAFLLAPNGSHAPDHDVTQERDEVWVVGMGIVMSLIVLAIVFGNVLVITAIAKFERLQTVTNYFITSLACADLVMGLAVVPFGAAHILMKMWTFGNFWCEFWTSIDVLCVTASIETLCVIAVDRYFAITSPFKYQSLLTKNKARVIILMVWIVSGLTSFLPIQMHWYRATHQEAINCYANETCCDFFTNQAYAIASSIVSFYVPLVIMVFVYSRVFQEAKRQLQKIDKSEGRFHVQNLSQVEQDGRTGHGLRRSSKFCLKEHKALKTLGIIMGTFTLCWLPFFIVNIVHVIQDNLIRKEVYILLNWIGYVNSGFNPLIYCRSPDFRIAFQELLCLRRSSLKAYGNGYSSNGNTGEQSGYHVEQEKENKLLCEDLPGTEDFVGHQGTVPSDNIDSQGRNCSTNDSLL
How it was run: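 Assay format: CHO-ADRB2 cells, 18-20hr seeding at 37C/5% CO2, then compound plus 1nM isoproterenol agonist mix for 0.5hr RT. Homogeneous time-resolved fluorescence cAMP detection after 1hr, expressed as 665/615 nm ratio.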

[17] = molecular target: Beta-2 adrenergic receptor (Homo sapiens) (UniProt P07550); assay: Adrenergic beta2 receptor (ADRB2) small molecule agonists, cell-based qHTS assay (AID 1963593);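 note: CHO cells stably overexpressing human ADRB2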
How it was run: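 CHO cells stably over-expressing ADRB2 were plated overnight at 37C, then dosed with compounds plus a stimulation mix containing 100uM IBMX and 25uM Ro-20-1724 for 0.5hr at room temperature. cAMP was measured by HTRF competition, 1hr.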

[18] = molecular target: D(2) dopamine receptor (Homo sapiens) (UniProt P14416); assay: Dopamine D2 receptor (DRD2) small molecule agonists, cell-based qHTS assay (AID 1963594); note: nearly all actives have a fitted effect of over 35% in size
Sequence of D(2) dopamine receptor (Homo sapiens) (P14416 whole entry, looked up): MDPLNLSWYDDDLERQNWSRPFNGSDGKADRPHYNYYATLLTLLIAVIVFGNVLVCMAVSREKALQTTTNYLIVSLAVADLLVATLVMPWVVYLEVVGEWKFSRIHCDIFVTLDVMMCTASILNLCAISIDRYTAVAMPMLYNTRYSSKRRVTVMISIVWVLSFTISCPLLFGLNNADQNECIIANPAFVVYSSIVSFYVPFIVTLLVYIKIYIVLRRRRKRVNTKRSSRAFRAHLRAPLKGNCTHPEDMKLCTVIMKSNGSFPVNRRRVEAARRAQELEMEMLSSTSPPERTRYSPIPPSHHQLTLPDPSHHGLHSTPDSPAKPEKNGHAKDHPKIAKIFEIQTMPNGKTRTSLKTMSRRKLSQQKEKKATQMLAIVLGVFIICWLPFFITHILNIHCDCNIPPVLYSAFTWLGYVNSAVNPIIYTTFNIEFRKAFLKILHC
How it was run: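 HEK293 cells stably expressing DRD2 were cultured 24 h at 37 C, then given Ro20-1724 (0.1 mM final) and compounds for 10 min at room temperature. NKH477 (200nM) was then added for 30 min. cAMP was read by HTRF.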

[19] = p53 small molecule agonists, cell-based qHTS assay (AID 1963582; active = well fitted activation curve with a large enough effect in the signal ratio in the repeat runs, not every such curve was filed as active; the % refers to the signal ratio; note: potency is the fitted concentration of half-maximal effect)
How it was run: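 After plating, p53RE-bla cells sat 5 h in the incubator; compounds or DMSO vehicle were pinned in; a 16 h incubation at 37 C followed; FRET substrate was added and, 2 h later at RT, fluorescence was measured.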

[20] = molecular target: D(2) dopamine receptor (Homo sapiens) (UniProt P14416); assay: Dopamine D2 receptor (DRD2) small molecule antagonists, cell-based qHTS assay (AID 1963595; active = well fitted inhibition curve with a large enough effect in the signal ratio in the repeat runs, with a control signal flat; the % refers to the signal ratio; note: potency is the fitted concentration of half-maximal effect)
How it was run: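 Stable D2 receptor HEK293 line, 24 h after seeding. Compound preincubated 10 min, then quinpirole (12 nM) with forskolin analogue NKH477 (200 nM), 30 min, room temperature. Detection by time-resolved FRET of cAMP.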

Measured: Potency

NCc1ccccc1
not listed: [19] | [20]
inactive: all other assays above

CO/N=C(/C(=O)N[C@@H]1C(=O)N2C(C(=O)OCOC(=O)C(C)(C)C)=C(C)CS[C@H]12)c1csc(N)n1
not listed: [9] | [14] | [15] | [17]
inactive: all other assays above

COC(=O)CSc1cc(N=c2sc(=O)n3n2CCCC3)c(F)cc1Cl
not listed: [9] | [10] | [12] | [14] | [15] | [17] | [18] | [19]
inactive: all other assays above

COc1ccc(/C=C/c2cc(OC)cc(=O)o2)cc1
active: [10] 9.64 µM
not listed: [9] | [14] | [17] | [19]
inactive: all other assays above

CCc1c2c(nc3ccc(OC(=O)N4CCC(N5CCCCC5)CC4)cc13)-c1cc3c(c(=O)n1C2)COC(=O)[C@]3(O)CC
active: [6] 0.0178 µM | [8] 1.26 µM | [19] 5 µM
not listed: [9] | [10] | [11] | [12] | [13] | [15] | [17]
inactive: all other assays above

COCCc1ccc(OCC2CO2)cc1 (stereo not given)
not listed: [9] | [11] | [18] | [19]
inactive: all other assays above

CCNC(=O)/C=C/c1cccc(Br)c1
not listed: [8] | [10] | [20]
inactive: all other assays above

CC(C)(C)CC(C)(C)c1ccccc1O
inactive: [2] | [3] | [4] | [5] | [6] | [12] | [13] | [18]
active: [1] 27.4 µM | [7] 41 µM | [8] 41 µM | [20] 61.4 µM

COc1ccc(S(=O)(=O)N2C(=O)[C@@](c3ccccc3OC)(N3C[C@H](O)C[C@H]3C(=O)N(C)C)c3cc(Cl)ccc32)c(OC)c1
not listed: [14] | [15] | [17] | [18] | [19]
inactive: all other assays above

CCC[Si](OC)(OC)OC
not listed: [8] | [11] | [13] | [14]
inactive: all other assays above

O=C(O)CN1C(=O)c2cccc3cccc(c23)C1=O
not listed: [9] | [12] | [17]
inactive: all other assays above

O=C1CCCc2c1cc1ccc3cccc4ccc2c1c34
active: [2] 34.8 µM
not listed: [9] | [14] | [17] | [19]
inactive: all other assays above

CC(=O)OC(C(=O)c1ccccc1)c1ccccc1 (stereo not given)
active: [10] 0.0011 µM
not listed: [8] | [15] | [17] | [18] | [20]
inactive: all other assays above

CCN=C1C=CC(=C(c2ccc(N(CC)CC)cc2)c2ccc(N(CC)CC)cc2)c2ccccc21
inactive: [2] | [3] | [4] | [5] | [6] | [10] | [11] | [12] | [13]
active: [1] 19.2 µM | [7] 22.8 µM | [8] 40.5 µM | [9] 36.1 µM

NC(=O)n1c(O)c(C(=O)c2cccs2)c2cc(Cl)ccc21
active: [2] 26.6 µM
not listed: [14] | [15] | [17] | [19]
inactive: all other assays above

O=C=Nc1ccc(Cl)c(Cl)c1
not listed: [8] | [10] | [17]
inactive: all other assays above

— PubChem BioAssay (Tox21)
